Screening results (PubChem)
A selection: hits, their analogues and other compounds. The true share with any hit is near 2.6%.
eIF4H FP inh: inhibitors of RNA binding by human eIF4H. eIF4H fluorescence polarization binding assay. inhibition, % at 35 µM. actives 0.94% (n = 290,000);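 also: calls also rest on retests at 20 µM and on dose response follow-up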
PHOSPHO1 block: inhibitors of human PHOSPHO1 phosphatase | actives 1.1% (n = 290,000) | AID 1565 | recombinant PHOSPHO1, absorbance phosphatase assay | Q8TCT1 | inhibition, % at 13.3 µM; in the data active = inhibition above about 60%
ABCB6 inh MLPCN: inhibitors of human ABC transporter ABCB6 | K562-ABCB6 porphyrin accumulation, flow cytometry, 1 h; hits give low values | fluorescence ratio to DMSO, % at 10 µM | actives 0.19% (n = 360,000);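 active = fluorescence ratio to DMSO below 75%, the collection mean minus 3 SD; inconclusive = too few cells collected in the well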;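 also: signal is porphyrin accumulated inside mitochondria; lower ratio means ABCB6 inhibition with less porphyrin fluorescence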
AI-2 QS mod: Vibrio harveyi AI-2 quorum sensing modulation. Vibrio harveyi JMH597 AI-2 luminescence/OD600 ratio, 9 h; hits give low values; strain lacks LuxN and CqsS sensors; 0 = neutral-control median. activity change, % at 7.5 µM. AID 2094. actives 0.4% (n = 300,000); in the data active = activity change below about -75%, passing the limit was not always enough; inconclusive = no clear call, values can overlap the other calls;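 also: luminescence divided by OD600 gain over 9 h not by final OD600 alone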
PABP1 MLLE inh: blocks PAM2 peptide binding to the PABP1 MLLE domain. P11940. GST-MLLE / FITC-PAM2 fluorescence polarization. inhibition, % at 20 µM. actives 0.36% (n = 360,000). AID 588489; in the data active = inhibition above about 35%, passing the limit was not always enough
Target sequence (P11940 whole entry, looked up, the tested form may be a part): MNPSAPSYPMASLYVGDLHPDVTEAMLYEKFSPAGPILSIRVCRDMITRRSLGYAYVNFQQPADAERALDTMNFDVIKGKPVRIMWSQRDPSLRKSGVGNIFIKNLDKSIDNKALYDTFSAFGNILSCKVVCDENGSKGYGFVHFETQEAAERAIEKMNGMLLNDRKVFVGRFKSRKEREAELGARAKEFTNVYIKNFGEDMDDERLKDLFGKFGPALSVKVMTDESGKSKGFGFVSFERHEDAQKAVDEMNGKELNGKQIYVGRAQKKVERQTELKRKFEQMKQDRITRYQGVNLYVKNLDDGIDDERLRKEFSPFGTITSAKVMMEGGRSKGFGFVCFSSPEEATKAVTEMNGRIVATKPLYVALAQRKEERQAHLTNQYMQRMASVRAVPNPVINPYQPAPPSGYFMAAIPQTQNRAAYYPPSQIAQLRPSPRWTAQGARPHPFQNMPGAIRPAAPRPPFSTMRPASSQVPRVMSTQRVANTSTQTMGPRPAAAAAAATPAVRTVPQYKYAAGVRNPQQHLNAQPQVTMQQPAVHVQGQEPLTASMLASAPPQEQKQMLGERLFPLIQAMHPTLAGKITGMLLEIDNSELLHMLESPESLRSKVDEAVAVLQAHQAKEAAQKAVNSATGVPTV
PABP FP inh: PABP-poly(A) binding inhibition | P11940 | AID 2014 | calls only at 35 µM | actives 1% (n = 290,000) | PABP-poly(A) RNA binding, fluorescence polarization;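 also: calls also rest on retests at 20 µM and on dose response follow-up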
Of the large screens only hits and unclear results are named; the others gave an inactive call. Unless noted, no rule for the calls is given here.

CC(=O)c1cc(C#N)c(SCc2ccc([N+](=O)[O-])cc2)nc1C	none
Cc1ccc(C2(C)NC(=O)N(CC(=O)Nc3ccc4c(c3)CCC4)C2=O)cc1 (centres undefined)	none (no result: eIF4H FP inh, PHOSPHO1 block, AI-2 QS mod, PABP FP inh)
COc1ccc(OC)c(NC(=O)CSC2=NCCS2)c1	PABP1 MLLE inh 40
COc1ccccc1/C=C/C(=O)Nc1cccc(C(C)=O)c1	PHOSPHO1 block 69
O=C1C=CC(=O)N1c1cccc(-c2ccccc2)c1	PHOSPHO1 block 78, AI-2 QS mod -212
Nc1ccc2ncccc2c1N	eIF4H FP inh 87.4, PABP FP inh active (no result: AI-2 QS mod)
Cn1cccc1CC(=O)N/N=C\c1c2ccccc2cc2ccccc12	ABCB6 inh MLPCN 73
Cn1c(CCNC(=O)OC(C)(C)C)n[nH]c1=S	PHOSPHO1 block 79
CN(C)c1ccc(/C=C2\SC(=S)N(Nc3ncc(C(F)(F)F)cc3Cl)C2=O)cc1	eIF4H FP inh inconclusive, PABP FP inh inconclusive
O=C(O)c1cccc(Nc2c([N+](=O)[O-])c(=O)oc3ccccc23)c1	none
COCCN1CN(S(=O)(=O)c2ccccc2)c2nc3ccccc3nc21	PABP1 MLLE inh 37
Nc1nc(-c2ccc3c(c2)CCO3)cs1	PABP FP inh active
O=C(CNS(=O)(=O)c1ccc(Br)cc1)OCc1cc(=O)n2cc(Br)ccc2n1	none (no result: ABCB6 inh MLPCN, PABP1 MLLE inh)
O=C(Nc1c(-c2ccc3c(c2)OCO3)[nH][nH]c1=O)c1cnccn1	none (no result: eIF4H FP inh, PHOSPHO1 block, AI-2 QS mod, PABP FP inh)
CCCNC(=O)C1(C)CCN(Cc2ccc(OCc3ccccc3)cc2)C1 (centres undefined)	none (no result: eIF4H FP inh, PHOSPHO1 block, AI-2 QS mod, PABP FP inh)
N#C/C(=N\Nc1ccc(S(=O)(=O)N2CCCCC2)cc1)C(N)=S	none
CCOC(=O)c1c(S(=O)(=O)N2CCCC(C)C2)c(C)n(C)c1C (centres undefined)	none
Cc1cccc(C(O)c2cnc(C)n2Cc2ccccc2)c1 (centres undefined)	none (no result: eIF4H FP inh, PHOSPHO1 block, AI-2 QS mod, PABP FP inh)
Cc1ccc(-c2cc(C(=O)N/N=C/c3c[nH]c4ccccc34)n[nH]2)o1	PABP FP inh active
COc1cccc(Nc2nnc(SCC(=O)Nc3sccc3C(N)=O)s2)c1	PHOSPHO1 block 62
Cc1cc(NC(=O)CCSc2ccccc2)ccc1Br	AI-2 QS mod -87
CCCCn1nnnc1C(c1cc2ccccc2o1)N(CCC#N)Cc1ccccc1 (centres undefined)	none (no result: eIF4H FP inh, PHOSPHO1 block, AI-2 QS mod, PABP1 MLLE inh, PABP FP inh)
COc1cccc(/C=C/C(=O)c2ccc(NC3=NCCCS3)cc2)c1	eIF4H FP inh active, PABP FP inh active
CCn1nc(C)cc1-c1nnc(Sc2ncc([N+](=O)[O-])s2)n1C	AI-2 QS mod -237.9
O=C1NC[C@H](CCCCN2C[C@H](Cc3ccc(O)cc3)N(CCC3CCCCC3)C(=O)C2=O)N(CCc2ccc(O)cc2)C1=O	none (no result: eIF4H FP inh, PHOSPHO1 block, AI-2 QS mod, PABP1 MLLE inh, PABP FP inh)
CCOc1ccccc1-c1cncc(NC)n1	none (no result: eIF4H FP inh, PHOSPHO1 block, AI-2 QS mod, PABP FP inh)
CCOC(=O)C1CCN(c2ccc(C(N)=O)cc2[N+](=O)[O-])CC1	none
Fc1ccc(C[n+]2csc3ccccc32)cc1	PABP1 MLLE inh 42
CCOC(=O)N1C=CC=C[C@@H]2[C@@H](N3C(=O)c4ccccc4C3=O)C(=O)N21	PABP FP inh active
COCCn1c(C)cc(C(=O)CSc2ccc3ccccc3n2)c1C	eIF4H FP inh 62, PHOSPHO1 block 69, PABP FP inh active
C/C(CC(=O)N1CCN(C=O)CC1)=N\NC(=O)c1cc2ccccc2cc1O	eIF4H FP inh 102, PABP FP inh active
COc1ccc(NC(=O)CSc2nnc(-c3ccccc3C)n2N)cc1	PABP1 MLLE inh 37
CN(C)c1ccc(NC(=O)Nc2cccc(Cl)c2)cc1	PHOSPHO1 block 93
N=c1c2ccccc2nnn1-c1ccc(C(F)(F)F)cc1	none
Cc1cccc(NC(=O)c2ccc([N+](=O)[O-])o2)n1	AI-2 QS mod -88.9
COc1ccc([C@H]2C[C@@H](n3cc(C4CC4)nn3)[C@H](O)CN2CC2CCCCC2)cc1	none (no result: eIF4H FP inh, PHOSPHO1 block, AI-2 QS mod, PABP FP inh)
CC(C)n1c(=O)c2ccccc2n1Cc1cn(Cc2cccnc2)nn1	none (no result: eIF4H FP inh, PHOSPHO1 block, AI-2 QS mod, PABP FP inh)
COc1ccc(NC(=O)COc2ccc(Br)cc2)c(OC)c1	PHOSPHO1 block 60
COc1ccc(CN(C)C(=O)[C@H]2O[C@@H](n3ccc(=O)[nH]c3=O)[C@H](O)[C@@H]2O)cc1OC	none (no result: eIF4H FP inh, PHOSPHO1 block, AI-2 QS mod, PABP FP inh)
CCC(=O)N1CCN(c2ccc(NC(=S)NC(=O)COc3ccccc3)cc2)CC1	none
Cc1[nH]n(C(N)=S)c(=O)c1N=Nc1ccc(S(=O)(=O)N2CCCCCC2)cc1	PABP1 MLLE inh 40
COc1ccc(/C=C2\C(=O)ON=C2c2ccccc2)cc1	none
COC(=O)c1ccc(CN2C(=O)NC3(CCCCC3C)C2=O)o1 (centres undefined)	PHOSPHO1 block 70
O=S(=O)(NC(=S)c1ccccc1)c1ccccc1	PABP1 MLLE inh 46 (no result: eIF4H FP inh, PHOSPHO1 block, PABP FP inh)
CC12CC3(C)CC(C)(C1)CC(C(=O)NC(=S)NC(C)(C)C)(C2)C3	PABP1 MLLE inh 43
Cc1c(NC(=O)COC(=O)c2ccccc2Cl)c(=O)n(-c2ccccc2)n1C	none
Cc1ccccc1N=Cc1cc2c(cc1[N+](=O)[O-])OCO2	PABP FP inh active
Cn1ccsc1=NC(=O)c1ccc([N+](=O)[O-])o1	eIF4H FP inh 80, AI-2 QS mod -86, PABP FP inh active
Cc1ccc2nc3n(c(=O)c2c1)-c1ncccc1C(=O)NC3Cc1ccc(O)cc1 (centres undefined)	none (no result: eIF4H FP inh, PHOSPHO1 block, AI-2 QS mod, PABP FP inh)
COC(=O)/C(=C\c1ccc([N+](=O)[O-])o1)NC(=O)c1ccccc1	PABP FP inh active
O=C1OCC(CO)(CO)N=C1NNc1ccccc1Cl	PHOSPHO1 block 82
O=C(NCC(F)(F)F)c1csc([C@@H]2O[C@H](CO)[C@H](O)[C@H](O)[C@H]2O)n1	none (no result: eIF4H FP inh, PHOSPHO1 block, AI-2 QS mod, PABP FP inh)
CCN1CCN(C(=O)CCc2nnc(CCc3c[nH]c4ccccc34)o2)[C@@H](C)C1=O	none
CCCn1c(CCC(=O)O)ccc1-c1ccc(OC)cc1	eIF4H FP inh 53.0, PABP FP inh active
CC(C)c1ccc(O)c(NC(=S)NC(=O)CCc2ccccc2)c1	PABP1 MLLE inh 43
COc1cccc(-c2oc3c(c2C(=O)OCCN(C)C)C(O)CCC3)c1 (centres undefined)	none (no result: eIF4H FP inh, PHOSPHO1 block, AI-2 QS mod, PABP1 MLLE inh, PABP FP inh)
CNC[C@@H]1OCc2ccccc2-c2c(n(C)c3ccccc23)C(=O)N([C@H](C)CO)C[C@@H]1C	none (no result: eIF4H FP inh, PHOSPHO1 block, AI-2 QS mod, PABP FP inh)
Cc1ccc(-c2c(C#N)c(N)nc3c2CCCCCC3)o1	none
COc1cccc(-c2cc(CNC(=O)[C@H]3O[C@@H](n4ccc(=O)[nH]c4=O)[C@H](O)[C@@H]3O)no2)c1	none (no result: eIF4H FP inh, PHOSPHO1 block, AI-2 QS mod, PABP FP inh)
COc1ccc(S(=O)(=O)N(C)C[C@@H]2OCc3cn(nn3)CCCC(=O)N([C@H](C)CO)C[C@H]2C)cc1	none (no result: eIF4H FP inh, PHOSPHO1 block, AI-2 QS mod, PABP FP inh)
